Laboratory results from PubChem BioAssay (NCATS).
Unmarked numbers belong to inactive results. Inconclusive results are not listed. Where a call stands in place of a potency, no number is given. The source made the active and inactive calls. Unless noted, the call rests on the fitted dose curve; in most records, active means well fitted curve in the direction sought with a large enough effect; inconclusive means small, poorly fitted or top-dose-only effect, or another doubt; inactive means no such curve, though single readings can be large; an effect the other way counts as inactive or inconclusive.

Tests used:
[1] = biological target: Cytochrome P450 1A2 (Homo sapiens) (UniProt P05177); assay: p450-cyp1a2 (AID 410; calls by dose curve; further: potency means the concentration at half of the fitted maximal effect)
In short: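 O-Demethylation of luciferin 6' methyl ether by human CYP1A2 is monitored as luciferase luminescence. Substrate sits at Km (100uM); enzyme is 20nM. Values are scaled to 57 uM furafylline as maximal inhibition.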

[2] = biological target: Glucocorticoid receptor (Homo sapiens) (UniProt P04150); assay: GR-GFP Redistribution (AID 450;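 active means compounds whose dose series gives a full or clear partial fitted curve of increased nuclear translocation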; further: potency means the concentration at half of the fitted maximal effect)
[3] = biological target: Glucocorticoid receptor (Homo sapiens) (UniProt P04150); assay: GR-EFC Redistribution (AID 451; calls by dose curve; further: potency means the concentration at half of the fitted maximal effect); details: CHO-K1 GR-EFC translocation, beta-gal luminescence, 2 h
In short: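 CHO-K1 cells stably expressing nuclear-localized β-gal enzyme acceptor and GR fused C-terminally to the enzyme donor fragment; ligand-driven nuclear translocation restores β-gal by complementation. Compounds titrated up to 46 uM final, 2 h at 37 °C; luminescence read.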

[4] = biological target: Mitogen-activated protein kinase 10 (Mus musculus) (UniProt Q61831); assay: JNK3 AlphaScreen Assay (AID 530; active means well fitted curve in either direction with a large enough effect, not every such curve was filed as active;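 further: kinase came from lysate of stimulated human HepG2 cells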; further: potency means the concentration at half of the fitted maximal effect)
In short: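 Phosphorylation of biotinylated GST-cJun(1-79) at Ser73 is measured by AlphaScreen proximity luminescence. Enzyme is JNK3 in HepG2 lysates activated with interleukin-1beta and tumor necrosis factor alpha; ATP is 10 uM final.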

[5] = biological target: 3',5'-cyclic-AMP phosphodiesterase 4B (Homo sapiens) (UniProt Q07343); assay: qHTS Assay for Inhibitors of PDE-IV (AID 607; active means well fitted activation curve with a large enough effect in the main read-out, with a control signal flat, not every such curve was filed as active)
In short: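 The readout is membrane depolarisation from a cAMP-sensing CNG channel, detected with a potential dye at ex 535/em 590. Cells were HEK293-derived (endogenous PDE-IV) at 1000 cells/well, titrated up to 22.9 uM final.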

[6] = biological target: Cytochrome P450 2C9 (Homo sapiens) (UniProt P11712); assay: qHTS Assay for Inhibitors and Substrates of Cytochrome P450 2C9 (AID 883); further: nearly all actives have a fitted effect of over 60% in size
In short: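 CYP2C9 deoxyluciferin hydroxylation, 37C, 60 min with NADPH regeneration; 10nM enzyme, 100uM Luciferin-H (KM). Glo detection reagent stopped reaction; luminescence normalized to sulphaphenazole (57uM) full inhibition.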

[7] = biological target: Cytochrome P450 3A4 (Homo sapiens) (UniProt P08684); assay: qHTS Assay for Inhibitors and Substrates of Cytochrome P450 3A4 (AID 884); further: series mostly up to about 57 µM; nearly all actives have a fitted effect of over 50% in size
In short: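 Luminescent readout of luciferin produced by CYP3A4 (20 nM) dealkylation of Luciferin-PPXE, 25 uM (its KM). NADPH-driven reaction ran 60 min at RT after 10 min compound preincubation; data scaled to 57 uM ketoconazole as 100% inhibition.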

[8] = biological target: DNA dC->dU-editing enzyme APOBEC-3G (Homo sapiens) (UniProt Q9HC16); assay: qHTS for inhibitors of Vif-A3G interactions: Validation (AID 588379)
In short: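 Yellow fluorescence (Ex 488, Em 500-530) of Vif-coexpressing HeLa A3G-eYFP cells, scanned by Acumen cytometer, reports blocked A3G degradation. Cells plated at 700/well overnight at 37 deg C before compound addition, then a further overnight compound incubation at 37 deg C.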

[9] = biological target: Cytochrome P450 2D6 (Homo sapiens) (UniProt P10635); assay: qHTS Assay for Inhibitors and Substrates of Cytochrome P450 2D6 (AID 891); further: nearly all actives have a fitted effect of over 60% in size; further: potency means the concentration at half of the fitted maximal effect
In short: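 Luminescent read-out of luciferin formed by 5 nM human CYP2D6 demethylating 30 uM Luciferin-ME EGE (Km level) over 60 min at room temperature after NADPH regeneration addition. Data normalized to full inhibition by 1.43 uM quinidine.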

[10] = biological target: Cytochrome P450 2C19 (Homo sapiens) (UniProt P33261); assay: qHTS Assay for Inhibitors and Substrates of Cytochrome P450 2C19 (AID 899); further: nearly all actives have a fitted effect of over 60% in size; further: potency means the concentration at half of the fitted maximal effect
In short: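 In 50mM KPO4, the reaction held 5nM enzyme and KM-level (10uM) Luciferin-H EGE; it ran 60 min at 37C after NADPH regeneration and a 10 min compound preincubation. Luminescence values were scaled to 57uM ketoconazole as complete inhibition.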

[11] = biological target: Luciferin 4-monooxygenase (Photinus pyralis) (UniProt P08659); assay: Biochemical firefly luciferase enzyme assay for NPC (AID 624030);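 further: purified P. pyralis luciferase at 10 nM with luciferin and ATP substrate; series mostly up to about 59 µM; nearly all actives have a fitted effect of over 70% in size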
In short: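 Counter-screen for direct inhibition of the luciferase enzyme by approved-drug library compounds, run at 10 nM enzyme in 50 mM Tris acetate (final). Luminescence was read within 5 min of enzyme-buffer addition and normalized to PTC124 versus DMSO (0%).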

[12] = biological target: Cytochrome P450 3A4 (Homo sapiens) (UniProt P08684); assay: qHTS Assay for Activators of Cytochrome P450 3A4 (AID 885); further: nearly all actives have a fitted effect of over 65% in size
In short: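 Activators are scored by enhanced luminescence from CYP3A4 conversion of luciferin-PPXE (25uM, equal to KM) to luciferin, after 60 min at RT with an NADPH-regenerating system.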

DNA dC->dU-editing enzyme APOBEC-3G (Homo sapiens), sequence (Q9HC16 whole entry, looked up): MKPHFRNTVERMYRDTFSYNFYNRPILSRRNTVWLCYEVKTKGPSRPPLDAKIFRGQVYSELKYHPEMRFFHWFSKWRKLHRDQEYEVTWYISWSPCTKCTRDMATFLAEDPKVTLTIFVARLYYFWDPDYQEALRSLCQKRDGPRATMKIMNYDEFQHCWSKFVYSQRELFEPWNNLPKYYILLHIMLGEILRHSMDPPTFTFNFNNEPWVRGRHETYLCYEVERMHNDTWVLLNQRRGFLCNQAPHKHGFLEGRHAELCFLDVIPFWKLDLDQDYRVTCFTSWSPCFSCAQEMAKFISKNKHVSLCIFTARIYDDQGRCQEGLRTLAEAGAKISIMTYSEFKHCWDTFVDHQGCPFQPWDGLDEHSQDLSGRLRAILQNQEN
Cytochrome P450 2C9 (Homo sapiens), sequence (P11712 whole entry, looked up): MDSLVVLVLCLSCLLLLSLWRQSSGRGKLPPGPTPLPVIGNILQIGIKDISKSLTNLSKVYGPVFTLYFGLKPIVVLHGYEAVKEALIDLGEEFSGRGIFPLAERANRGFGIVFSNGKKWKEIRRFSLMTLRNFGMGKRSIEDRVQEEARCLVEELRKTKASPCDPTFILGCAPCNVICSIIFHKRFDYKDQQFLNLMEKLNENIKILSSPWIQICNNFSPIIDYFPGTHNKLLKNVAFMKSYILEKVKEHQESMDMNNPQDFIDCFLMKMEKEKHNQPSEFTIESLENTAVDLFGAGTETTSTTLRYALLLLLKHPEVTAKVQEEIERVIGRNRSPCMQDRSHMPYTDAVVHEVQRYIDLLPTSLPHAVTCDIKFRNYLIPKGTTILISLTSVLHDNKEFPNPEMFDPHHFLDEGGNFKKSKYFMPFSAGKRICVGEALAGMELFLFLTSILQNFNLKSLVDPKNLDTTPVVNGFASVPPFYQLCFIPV
Cytochrome P450 1A2 (Homo sapiens), sequence (P05177 whole entry, looked up): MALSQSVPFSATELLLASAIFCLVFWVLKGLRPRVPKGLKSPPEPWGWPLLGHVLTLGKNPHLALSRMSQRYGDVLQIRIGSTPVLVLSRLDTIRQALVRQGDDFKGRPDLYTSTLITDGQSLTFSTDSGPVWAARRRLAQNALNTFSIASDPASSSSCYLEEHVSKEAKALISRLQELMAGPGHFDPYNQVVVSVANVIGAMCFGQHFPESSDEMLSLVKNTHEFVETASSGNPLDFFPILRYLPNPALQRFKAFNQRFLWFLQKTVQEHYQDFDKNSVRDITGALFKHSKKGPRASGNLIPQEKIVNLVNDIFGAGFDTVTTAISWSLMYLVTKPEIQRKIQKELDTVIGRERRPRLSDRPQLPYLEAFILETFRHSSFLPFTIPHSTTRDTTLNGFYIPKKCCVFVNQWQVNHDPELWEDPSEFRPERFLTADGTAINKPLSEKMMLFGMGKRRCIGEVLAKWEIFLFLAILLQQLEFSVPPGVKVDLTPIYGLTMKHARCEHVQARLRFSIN
Cytochrome P450 2D6 (Homo sapiens), sequence (P10635 whole entry, looked up): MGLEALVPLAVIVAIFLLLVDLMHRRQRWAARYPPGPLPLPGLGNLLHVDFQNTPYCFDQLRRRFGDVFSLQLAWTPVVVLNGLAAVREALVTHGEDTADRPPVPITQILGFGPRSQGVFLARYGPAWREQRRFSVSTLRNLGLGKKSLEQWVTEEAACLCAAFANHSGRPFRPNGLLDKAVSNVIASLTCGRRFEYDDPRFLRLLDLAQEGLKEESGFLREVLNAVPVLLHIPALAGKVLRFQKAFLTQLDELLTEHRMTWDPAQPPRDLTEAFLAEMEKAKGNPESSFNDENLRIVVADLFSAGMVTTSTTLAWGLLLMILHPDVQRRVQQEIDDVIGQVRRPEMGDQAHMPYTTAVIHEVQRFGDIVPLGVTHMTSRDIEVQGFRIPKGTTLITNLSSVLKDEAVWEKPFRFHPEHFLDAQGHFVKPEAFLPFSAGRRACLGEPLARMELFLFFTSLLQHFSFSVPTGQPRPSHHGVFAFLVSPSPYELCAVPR
Glucocorticoid receptor (Homo sapiens), sequence (P04150 whole entry, looked up, the tested form may be a part): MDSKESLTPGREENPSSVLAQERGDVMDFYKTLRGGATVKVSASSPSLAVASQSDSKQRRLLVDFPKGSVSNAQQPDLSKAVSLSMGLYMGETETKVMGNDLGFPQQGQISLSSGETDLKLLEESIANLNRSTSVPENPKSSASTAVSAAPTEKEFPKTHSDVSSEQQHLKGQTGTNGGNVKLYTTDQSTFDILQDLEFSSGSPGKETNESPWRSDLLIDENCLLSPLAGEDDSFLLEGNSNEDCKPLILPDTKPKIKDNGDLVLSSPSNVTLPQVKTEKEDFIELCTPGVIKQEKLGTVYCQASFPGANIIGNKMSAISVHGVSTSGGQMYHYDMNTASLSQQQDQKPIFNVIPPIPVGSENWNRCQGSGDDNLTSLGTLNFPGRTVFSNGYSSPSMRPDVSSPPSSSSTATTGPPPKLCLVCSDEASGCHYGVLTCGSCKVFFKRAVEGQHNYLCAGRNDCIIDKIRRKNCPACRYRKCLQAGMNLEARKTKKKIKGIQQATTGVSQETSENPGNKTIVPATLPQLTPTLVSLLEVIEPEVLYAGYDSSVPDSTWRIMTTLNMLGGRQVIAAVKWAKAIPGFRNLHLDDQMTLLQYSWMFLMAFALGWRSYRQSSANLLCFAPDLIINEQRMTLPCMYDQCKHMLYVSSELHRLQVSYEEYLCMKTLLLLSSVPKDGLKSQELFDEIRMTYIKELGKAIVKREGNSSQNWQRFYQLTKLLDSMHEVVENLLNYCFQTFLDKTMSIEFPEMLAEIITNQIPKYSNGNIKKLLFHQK
Cytochrome P450 3A4 (Homo sapiens), sequence (P08684 whole entry, looked up): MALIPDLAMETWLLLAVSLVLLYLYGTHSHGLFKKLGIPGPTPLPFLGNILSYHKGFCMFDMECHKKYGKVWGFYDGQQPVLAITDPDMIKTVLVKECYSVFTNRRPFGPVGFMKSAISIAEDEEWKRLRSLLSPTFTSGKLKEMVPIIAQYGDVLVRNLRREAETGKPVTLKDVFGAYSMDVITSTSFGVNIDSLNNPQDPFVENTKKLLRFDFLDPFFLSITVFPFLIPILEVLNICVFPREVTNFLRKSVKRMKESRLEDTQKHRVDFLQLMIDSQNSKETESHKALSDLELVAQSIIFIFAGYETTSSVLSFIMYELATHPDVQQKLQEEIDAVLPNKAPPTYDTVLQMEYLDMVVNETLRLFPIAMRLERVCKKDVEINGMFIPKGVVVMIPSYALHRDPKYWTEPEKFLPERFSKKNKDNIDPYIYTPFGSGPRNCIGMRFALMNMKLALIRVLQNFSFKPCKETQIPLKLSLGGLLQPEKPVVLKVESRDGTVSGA
3',5'-cyclic-AMP phosphodiesterase 4B (Homo sapiens), sequence (Q07343 whole entry, looked up): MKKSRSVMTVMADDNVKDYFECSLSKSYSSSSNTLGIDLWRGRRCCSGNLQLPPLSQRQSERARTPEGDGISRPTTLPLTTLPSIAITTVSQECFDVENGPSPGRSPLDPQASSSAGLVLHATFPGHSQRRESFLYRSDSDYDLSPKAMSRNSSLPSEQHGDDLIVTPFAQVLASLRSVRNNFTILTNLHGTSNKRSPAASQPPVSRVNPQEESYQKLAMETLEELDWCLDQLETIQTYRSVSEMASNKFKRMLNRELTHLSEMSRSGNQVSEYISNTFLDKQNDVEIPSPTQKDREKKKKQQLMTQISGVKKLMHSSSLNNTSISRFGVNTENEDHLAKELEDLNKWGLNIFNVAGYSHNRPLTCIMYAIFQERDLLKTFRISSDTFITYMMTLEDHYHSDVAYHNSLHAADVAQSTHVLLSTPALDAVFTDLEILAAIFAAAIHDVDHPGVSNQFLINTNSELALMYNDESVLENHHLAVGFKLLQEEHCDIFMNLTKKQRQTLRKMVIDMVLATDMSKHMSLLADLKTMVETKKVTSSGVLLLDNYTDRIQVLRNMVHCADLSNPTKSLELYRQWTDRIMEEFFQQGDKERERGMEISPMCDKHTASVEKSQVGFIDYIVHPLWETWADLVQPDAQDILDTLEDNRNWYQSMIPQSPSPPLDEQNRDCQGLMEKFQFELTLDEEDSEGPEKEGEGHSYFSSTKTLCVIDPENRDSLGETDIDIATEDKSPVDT
Cytochrome P450 2C19 (Homo sapiens), sequence (P33261 whole entry, looked up): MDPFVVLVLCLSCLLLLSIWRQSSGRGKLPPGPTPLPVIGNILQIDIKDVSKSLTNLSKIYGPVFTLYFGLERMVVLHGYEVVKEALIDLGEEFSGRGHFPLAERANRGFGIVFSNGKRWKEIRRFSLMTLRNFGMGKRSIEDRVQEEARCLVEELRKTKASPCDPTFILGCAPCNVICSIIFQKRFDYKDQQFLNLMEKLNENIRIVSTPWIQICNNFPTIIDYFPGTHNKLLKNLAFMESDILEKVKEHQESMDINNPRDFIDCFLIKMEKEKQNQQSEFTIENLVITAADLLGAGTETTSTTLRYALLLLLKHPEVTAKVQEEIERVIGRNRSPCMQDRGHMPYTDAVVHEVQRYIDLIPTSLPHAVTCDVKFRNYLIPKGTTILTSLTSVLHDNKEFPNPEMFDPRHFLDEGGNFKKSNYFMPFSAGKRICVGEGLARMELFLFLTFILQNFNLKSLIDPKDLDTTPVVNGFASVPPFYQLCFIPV
Luciferin 4-monooxygenase (Photinus pyralis), sequence (P08659 whole entry, looked up): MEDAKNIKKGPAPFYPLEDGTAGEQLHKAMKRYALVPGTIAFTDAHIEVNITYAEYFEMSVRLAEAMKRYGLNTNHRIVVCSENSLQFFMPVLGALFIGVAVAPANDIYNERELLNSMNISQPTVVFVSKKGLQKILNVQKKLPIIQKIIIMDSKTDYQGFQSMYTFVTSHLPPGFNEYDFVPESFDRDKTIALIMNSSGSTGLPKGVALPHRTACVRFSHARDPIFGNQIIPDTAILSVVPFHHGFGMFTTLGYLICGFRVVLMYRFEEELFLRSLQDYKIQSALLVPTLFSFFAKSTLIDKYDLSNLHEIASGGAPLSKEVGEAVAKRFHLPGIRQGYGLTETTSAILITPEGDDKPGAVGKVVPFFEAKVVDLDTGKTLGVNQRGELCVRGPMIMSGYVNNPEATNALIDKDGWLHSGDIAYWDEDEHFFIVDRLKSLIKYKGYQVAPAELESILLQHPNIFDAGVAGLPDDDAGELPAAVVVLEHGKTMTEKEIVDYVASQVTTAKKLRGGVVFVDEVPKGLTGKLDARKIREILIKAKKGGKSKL

Row | Compound | Potency [1] | Potency [2] | Potency [3] | Potency [4] | Potency [5] | Potency [6] | Potency [7] | outcome [8] | Potency [9] | Potency [10] | Potency [11] | Potency [12]
1 | COc1cc2oc(-c3ccccc3)cc(=O)c2cc1O | 1 µM (active) | > 46 µM | > 46 µM | inactive | inactive | inactive | inactive | inactive |  |  |  | 
2 | Cn1ccc(O)c(C#N)c1=O | inactive | > 46 µM | > 46 µM | inactive | inactive | inactive | inactive | inactive | inactive | inactive |  | 
3 | OC[C@@H]1O[C@@H](n2cnc3c(NCc4ccco4)ncnc32)[C@H](O)[C@H]1O | inactive | > 46 µM | > 46 µM | inactive | inactive | inactive |  |  | inactive | inactive |  | 
4 | CC(C)OC(=O)c1cc2c(OC[C@@H](O)CNC(C)(C)C)cccc2[nH]1 | 31.6 µM (active) | > 46 µM | > 46 µM | inactive |  |  |  | inactive |  |  | inactive | 
5 | O=c1c(O)c(-c2ccc(O)cc2)oc2ccc(O)cc12 | 0.2 µM (active) | > 46 µM | > 46 µM | inactive | inactive |  |  | inactive | inactive | inactive |  | inactive
6 | CN1CCc2cc3c(cc2C(=O)Cc2ccc4c(c2C1)OCO4)OCO3 | 39.8 µM (active) | > 46 µM | > 46 µM | inactive |  |  |  | inactive | 0.0501 µM (active) | 10 µM (active) |  | inactive
7 | C=CC1=C(C)C2=Cc3c(C=C)c(C)c4[n]3[Sn+2][n]3c(c(C)c(CCC(=O)O)c3=CC3=NC(=C4)C(C)=C3CCC(=O)O)=CC1=N2 | 39.8 µM (active) | > 46 µM | > 46 µM | 1 µM [activator] (active) |  |  |  | inactive | 1.26 µM (active) |  |  | 
